Results reported in the supplement of paper PMC13380429.

Tested on: Vero E6 infected with SARS-CoV-2
Experiment: inhibition of SARS-CoV-2 cytopathic effect; higher = more antiviral protection, active = above 15
Details: 48 h

Structure (SMILES) | inhibition of SARS-CoV-2 cytopathic effect (1 nM) | inhibition of SARS-CoV-2 cytopathic effect (8.33 nM) | inhibition of SARS-CoV-2 cytopathic effect (100 nM) | inhibition of SARS-CoV-2 cytopathic effect (833.33 nM) | inhibition of SARS-CoV-2 cytopathic effect (10000 nM)
C[S+]([O-])c1ccc(-c2nc(-c3ccc(F)cc3)c(-c3ccncc3)[nH]2)cc1 (stereo not given) | -0.95% (inactive) | 1.29% (inactive) | -1.08% (inactive) | -1.33% (inactive) | 4.9% (inactive)
COc1ccc(-c2cc(=O)c3c(O)c(OC)c(O)cc3o2)cc1OC [eupatilin] | 1.23% (inactive) | -0.46% (inactive) | 0.38% (inactive) | 1.92% (inactive) | 2.58% (inactive)
CCCC(=O)OCOC(=O)C1=C(C)NC(C)=C(C(=O)OC)C1c1cccc(Cl)c1Cl (stereo not given) [cleviprex] | 3.04% (inactive) | 3.86% (inactive) | 2.92% (inactive) | 0.61% (inactive) | 4.07% (inactive)
COc1cc(C[C@@H](CO)[C@H](CO)Cc2ccc(O)c(OC)c2)ccc1O [secoisolariciresinol-(-)] | 1.65% (inactive) | 5.68% (inactive) | 0.9% (inactive) | 0.53% (inactive) | -4.27% (inactive)
C=C[C@H]1CN2CC[C@H]1C[C@H]2[C@H](O)c1ccnc2ccccc12 [cinchonidine] | -0.165% (inactive) | 2.44% (inactive) | 2.67% (inactive) | 3.6% (inactive) | 2.49% (inactive)
CCOc1ccc(C(=O)OCCN(CC)CC)cc1 [parethoxycaine] | 0.82% (inactive) | -3.01% (inactive) | -2.92% (inactive) | -0.3% (inactive) | -0.09% (inactive)
CCOC(=S)SSC(=S)OCC [dixanthogen] | -1.96% (inactive) | -1.61% (inactive) | -1.47% (inactive) | -0.83% (inactive) | 1.23% (inactive)
Nc1nc(N)nc(-c2cc(Cl)ccc2Cl)n1 [irsogladine] | 2.68% (inactive) | 1.38% (inactive) | 0.04% (inactive) | 1.79% (inactive) | -0.24% (inactive)
CCOCOC[C@H](C[C@H](C)C(=O)NO)NC(=O)c1ccc(Oc2ccccc2)cc1 | 4.15% (inactive) | 13.5% (inactive) | 5.33% (inactive) | -3.29% (inactive) | -6.18% (inactive)
C[C@@H](C(=O)O)c1ccc(-c2ccccc2)c(F)c1 (racemic) [flurbiprofen-(+/-)] | 0.383% (inactive) | 0.72% (inactive) | 1.91% (inactive) | 1.32% (inactive) | -0.637% (inactive)
N[C@@H](Cc1ccc(O)cc1)C(=O)NCC(=O)NCC(=O)O | 1.38% (inactive) | 0.88% (inactive) | 1.16% (inactive) | 1.07% (inactive) | 0.4% (inactive)
CC(=O)Nc1ccc(S(=O)(=O)Nc2ccc([N+](=O)[O-])cc2)cc1 [sulfanitran] | -1.18% (inactive) | -2.16% (inactive) | 0.76% (inactive) | 0.27% (inactive) | -4.49% (inactive)
Cc1cccc(C)c1OCC(=O)N[C@@H](Cc1ccccc1)[C@@H](O)C[C@H](Cc1ccccc1)NC(=O)[C@H](C(C)C)N1CCCNC1=O [lopinavir] | 1.3% (inactive) | 1% (inactive) | 1.43% (inactive) | 0.57% (inactive) | 12.6% (inactive)
CCOC(=O)Nc1ccc(NCc2ccc(F)cc2)nc1N [flupirtine] | 0.67% (inactive) | 0.58% (inactive) | -1.4% (inactive) | 0.07% (inactive) | 1.37% (inactive)
C[C@@H](Nc1cc(F)cc(F)c1)c1cc(C(=O)N(C)C)cc2c(=O)cc(N3CCOCC3)oc12 | -3.44% (inactive) | -2.8% (inactive) | -5.04% (inactive) | 1.19% (inactive) | -4.12% (inactive)
N[C@@H](CCC(=O)N[C@@H](CSN=O)C(=O)NCC(=O)O)C(=O)O [S-nitrosoglutathione] | 0.29% (inactive) | 0.8% (inactive) | -1.28% (inactive) | -3.1% (inactive) | -0.66% (inactive)
O=C(NC1CCN(CCCCC2(C(=O)NCC(F)(F)F)c3ccccc3-c3ccccc32)CC1)c1ccccc1-c1ccc(C(F)(F)F)cc1 [lomitapide] | 0.13% (inactive) | -1.36% (inactive) | 0.35% (inactive) | -1.45% (inactive) | 20.9% (active)
COc1cc(C(=S)N2CCOCC2)ccc1O [vanitiolide] | -0.99% (inactive) | -1.31% (inactive) | -0.6% (inactive) | 2.4% (inactive) | -0.14% (inactive)
